# From PubChem
# PLK1 PBD inh = PLK1 (human) polo-box domain binding inhibition | P53350 | Plk1 PBD binding of FITC phosphopeptide, fluorescence polarization | Potency, µM, without a hit: max response, negative = inhibition, usual class: inhibitors | 360,000 compounds, 2.8% hits; note: potency is the fitted concentration of half-maximal effect; series mostly up to about 57 µM; % is set by controls: 0 for no effect and ±100 for the full control effect; nearly all actives have a fitted effect of over 65% in size
# BAZ2B inh = inhibitors of human BAZ2B bromodomain; Potency, µM (series often up to 114 µM), without a hit: at the highest dose activity change, negative = inhibition, hits mostly inhibitors; AlphaScreen BAZ2B-H3K14Ac peptide displacement; Q9UIF8; 360,000 compounds, 4.4% hits; note: potency is the fitted concentration of half-maximal effect; % is set by controls: 0 for no effect and ±100 for the full control effect; nearly all actives have a fitted effect of over 60% in size
#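 Multi-concentration screen (max 110 uM) measuring displacement of acetylated histone H3 peptide from BAZ2B by AlphaScreen, using 50 nM protein, 50 nM peptide and 10 ug/mL streptavidin donor plus Ni-chelate acceptor beads.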
# PI5P4K alpha inh = inhibitors of human PI5P4K alpha | P48426 | 330,000 compounds, 1.2% hits | PI5P4Kalpha enzyme, ADP-Glo luminescence, 60 min; active compounds read low | max response, %; active = max response of -50% or lower; inconclusive = between -30% and -50%; inactive = -30% or higher; note: value at the top dose of about 77 µM; % is set by controls: 0 for no effect and ±100 for the full control effect
#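 Quantitative HTS of the MLSMR library against PI5P4Kalpha with substrate. ATP added last at 5 microM final; room temperature, 60 minutes. Remaining ATP depleted, ADP converted and read as luminescence.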
# JMJD2A Tudor = inhibitors of human JMJD2A Tudor domain | O75164 | AlphaScreen JMJD2A-Tudor / H3K4me3 peptide binding | Potency, µM (highest dose often 114 µM), inactives show top-dose activity change, negative = inhibition, most hits filed as inhibitors | 390,000 compounds, 4.4% hits; note: potency is the fitted concentration of half-maximal effect; % is set by controls: 0 for no effect and ±100 for the full control effect; nearly all actives have a fitted effect of over 50% in size
# G9a block = inhibitors of human histone lysine methyltransferase G9a | Q96KQ7 | G9a H3K9 monomethylation, AlphaScreen, 2 h | Potency, µM (highest dose often 102 µM), for the others: at the highest dose activity, negative = inhibition, most hits filed as inhibitors | 350,000 compounds, 8.8% hits | AID 504332; note: potency is the fitted concentration of half-maximal effect; % is set by controls: 0 for no effect and ±100 for the full control effect; nearly all actives have a fitted effect of over 75% in size
# Target sequence (Q96KQ7 913-1193 limits assumed): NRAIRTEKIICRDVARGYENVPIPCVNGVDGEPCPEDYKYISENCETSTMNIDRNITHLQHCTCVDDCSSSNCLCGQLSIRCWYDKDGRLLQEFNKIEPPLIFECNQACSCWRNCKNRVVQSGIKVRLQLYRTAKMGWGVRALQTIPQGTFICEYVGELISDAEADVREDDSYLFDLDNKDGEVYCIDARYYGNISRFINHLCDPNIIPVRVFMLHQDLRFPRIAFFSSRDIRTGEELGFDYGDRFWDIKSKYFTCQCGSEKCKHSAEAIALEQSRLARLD
#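 Methyltransferase reactions run at room temperature for 2 h (20 nM enzyme, 500 nM biotin-H3K9 peptide, 20 uM SAM) after a 15 min compound preincubation; product detected by AlphaScreen beads and anti-H3K9me1 antibody.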
# HP1b binding inh = HP1-beta chromodomain-methylated histone interaction inhibition; AlphaScreen HP1-beta / biotin-H3K9me3 peptide binding; Potency, µM (top dose mostly 114 µM), for the others: at the top dose activity change, negative = inhibition, actives largely listed as inhibitors; P83916; 390,000 compounds, 0.56% hits; note: potency is the fitted concentration of half-maximal effect; nearly all actives have a fitted effect of over 70% in size
# Target sequence (P83916 whole entry, looked up): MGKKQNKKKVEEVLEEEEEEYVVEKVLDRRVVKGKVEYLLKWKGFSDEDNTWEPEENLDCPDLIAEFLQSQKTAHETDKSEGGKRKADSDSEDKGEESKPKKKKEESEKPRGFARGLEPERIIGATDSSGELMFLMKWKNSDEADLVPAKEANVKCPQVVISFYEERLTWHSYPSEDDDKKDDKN
#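 HP1-beta protein (50 nM final) preincubated 30 min at room temperature with biotinylated H3(1-18)K9me3 peptide (50 nM) in PBS pH 7.4, 0.01% Tween-20, then compound added for 30 min. AlphaScreen streptavidin donor/nickel chelate acceptor beads (10 ug/mL final), 30 min dark, luminescence read.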
# * hit, by the source's call; u = inconclusive; x = not tested or not shown; [ ] = dose if it differs, or a comment. An excerpt weighted towards active compounds, which were near 12% of everything screened. Unless noted, calls come from the whole dose curve; as a rule, active = well fitted curve in the direction sought with a large enough effect; inconclusive = small, poorly fitted or top-dose-only effect, or another doubt; inactive = no such curve, though single readings can be large; an effect the other way counts as inactive or inconclusive.
SMILES,PLK1 PBD inh,BAZ2B inh,PI5P4K alpha inh,JMJD2A Tudor,G9a block,HP1b binding inh
CCOC(=O)C1(C)NC(c2ccc(OC)c(OC)c2)C2C(=O)N(c3cccc(C(C)=O)c3)C(=O)C21 (stereo not drawn),1%,x,3,x,x,x
Clc1ccc(OCCN2CCCCC2)cc1Cl,-3%,u,5,22µM*,u,-57%
Cc1ccc(-c2nn(-c3ccccc3)cc2/C=C/C(=O)O)o1,-23%,u,1,-24%,28µM*,36%
COCCNC(=O)C1(C)CCN(C(=O)c2cc(C(C)(C)C)nn2C)C1 (stereo not drawn),-2%,x,0,x,x,x
COc1ccc(Nc2nc(OC)nc(N3CCN(c4ccc(OC)cc4)CC3)n2)cc1,-1%,-17%,x,-28%,u,27%
CC1=NN(c2ccccc2)C(=O)/C1=C/c1c(O)n(-c2ccc(F)c(Cl)c2)[nH]c1=O,27µM*,35µM*,u,50µM*,u,u
Cc1ccc(NC(=O)N2CC3CCCN3c3ccccc32)c(C)c1 (stereo not drawn),x,7%,x,50µM*,-4%[59 µM],u
CCC(CC)C(=O)N1CCc2cc(OC)c(OC)cc2C1COc1ccc2c(C)cc(=O)oc2c1 (stereo not drawn),x,1%,x,-14%,-6%[59 µM],13%
O=C(/C=C/c1ccccn1)c1cc(Cl)cc(Cl)c1O,u,-35%,-20,-1%[11.4 µM],50µM*,16%
CCOC(=O)N1CCN(c2cc(=O)n(-c3ccc(C)cc3)c(=O)[nH]2)CC1,-21%,x,-6,-4%,50µM*,3%
Cc1ccccc1-n1c(SCc2c(C)noc2C)nnc1-c1cccnc1,u,3%,-8,-1%,40µM*,60%
O=C(NCCc1ccccc1)c1ccc(NC(=O)C2CCCC2)cc1,-12%,x,7,-7%,x,16%
CCOc1ccccc1N1CCN(Cc2cc3c(cc2[N+](=O)[O-])OCO3)CC1,-12%,u,-7,u,71µM*,-14%
CCOC(=O)C1CCN(Cc2cc(Cl)c3ccccc3c2O)CC1,u,u,3,-21%,45µM*,-9%
CC(C)(C)NC(=O)C(c1ccncc1)N(C(=O)C1CSC(=O)C1)c1ccccc1 (stereo not drawn),2%,-17%,-3,11%,13%,52%
CCN(C(=O)Cn1c(C(=O)OC)cc2oc3ccccc3c21)c1cccc(C)c1,x,-14%,x,-25%,u,27%
COc1ccc(OC)c(N(C)S(=O)(=O)c2ccc3c(c2)NC(=O)CC(=O)N3)c1,x,-2%,x,-5%,2%[59 µM],48%
C/C(=N\Nc1nc2ccccc2c(=O)n1O)c1ccco1,21µM*,-4%,u,u,79µM*,u
CCOC(=O)N1CCC(NC(=O)CS(=O)Cc2nc(-c3ccc(C)cc3)oc2C)CC1 (stereo not drawn),-8%,-9%,-1,-6%,-17%,23%
COc1ccc(-c2nc(CN3CCC(C(=O)N4CCOCC4)CC3)c(C)o2)cc1C,-1%,-25%,3,0%,-4%,24%
CC(=O)c1ccc(-c2cccc(-c3cc(=O)oc4ccc(C(C)(C)C)cc34)c2)cc1,-8%,x,2,-7%,14%[59 µM],44%
CC1=[N+](C)c2ccc3ccccc3c2C1(C)C,-29%,50µM*,-5,u,8.9µM*,-5%
O=C(Nc1nc(-c2ccc(F)cc2)cs1)C1CCN(C(=O)c2ccc(F)cc2)CC1,-3%,0%,5,-23%,35µM*,11%
O=C(Cc1c(O)c2ccccc2oc1=O)c1ccc(C(F)(F)F)cc1,-18%,8%,-4,-6%,-22%,8%
O=C(NNC(=S)NC(=O)c1ccccc1)c1cccc([N+](=O)[O-])c1,-14%,-1%,-2,-29%,28µM*,-14%
SMILES,PLK1 PBD inh,BAZ2B inh,PI5P4K alpha inh,JMJD2A Tudor,G9a block,HP1b binding inh
COc1ccc(OCC(=O)Nc2ccc3c(c2)n(C)c(=O)n3C)cc1,-15%,u,-3,-15%,-43%[0.501 µM],7%
C/C(N)=C(/C#N)C(=O)CSc1nc2ccccc2c(=O)n1Cc1ccc(C)cc1,-13%,-32%,-8,-20%,23%[59 µM],31%
COc1ccccc1-c1nc(C#N)c(NCc2ccc(F)cc2)o1,-2%,50µM*,12,-34%,u,u
COc1ccc(NC(=O)CN(C)C(=O)Cc2c[nH]c3ccccc23)cc1,-7%,-6%,6,-9%,-4%[59 µM],16%
Cc1ccn2c(Nc3ccc(F)cc3)c(-c3ccccn3)nc2c1,x,14µM*,x,25µM*,-48%[59 µM],-14%
COc1ccc(CN2CCCC(CO)(Cc3cccc(Cl)c3)C2)cc1OC (stereo not drawn),-3%,-1%,-6,-29%,5%,14%
Cc1cc(Cl)ccc1NC(=S)NCc1ccccc1Cl,0%,-9%,12,7%,9%[59 µM],29%
CC(=O)N1c2c(cc(Br)cc2S(=O)(=O)N2CCN(C(=O)c3ccco3)CC2)CC1C (stereo not drawn),4.7µM*,-1%,u,22µM*,u,-10%
COc1ccc(C(=O)Nc2cc(C)on2)cc1[N+](=O)[O-],3%,9%,1,-3%,48%,20%
COc1cccc(-c2nnc(SCC(=O)NC3CCCCC3)o2)c1,x,-6%,x,-15%,8.9µM*,-13%
NC(=O)c1ccsc1NC(=O)COC(=O)c1ccc(Cl)nc1,-5%,17%,-2,-13%,-24%,18%
O=C1CS/C(=N\NC(=O)c2ccccc2)N1,-12%,-36%,4,u,2.5µM*,31%
O=C1c2ccccc2C(Nc2cccnc2)N1Cc1ccccc1 (stereo not drawn),-5%,u,2,-14%,25µM*,17%
COc1ccc(S(=O)(=O)N2CCOCC2)cc1C(=O)Nc1ccc(N2CCCCCC2)cc1,-5%,x,-2,10µM*,x,u
COc1cc(NC(=O)CCc2c(C)nn(-c3ccc(N4CCCCC4)nn3)c2C)cc(OC)c1OC,x,-18%,x,-11%,7%[59 µM],30%
Cc1ccc(S(=O)(=O)c2nc(-c3cccs3)oc2N2CCC(C)CC2)cc1,x,u,x,u,u,-17%
O=C(NCc1ccccc1)C1C(c2ccccc2)=Nc2ccccc2N1C(=O)c1cccnc1 (stereo not drawn),-18%,x,-4,x,x,x
CCOc1cccc(CN2CCCC(N3CCN(c4cccc(Cl)c4)CC3)C2)c1O (stereo not drawn),-19%,u,3,u,u,-14%
Cc1ccc(CN2CCC(CNC(=O)c3cnn(-c4ccccc4)c3C3CCN(C(=O)OC(C)(C)C)CC3)CC2)cc1,x,5%[57.1 µM],x,-36%,-14%[59 µM],-13%
CCOc1ccc(-n2c(=O)c3c(C)c(C)sc3n(CC(=O)c3ccccc3)c2=O)cc1,x,11%,x,-5%,-3%[59 µM],56%
Cc1cnc(N2C(=O)c3ccc([N+](=O)[O-])cc3C2=O)s1,-14%,-20%,-23,u,56µM*,-3%
